From PubChem BioAssay AID504884 (Broad Institute, 2011) come the findings set out here.

About 230 (0.064%) of roughly 360,000 compounds were called active. Shown is part of a subset that was picked to be rich in actives. Values without a mark were called inactive. Rule as the data show it: active = activity above about 50% (passing the limit was not always enough); inconclusive = no clear call, values can overlap the other calls.

The assay concerns DNA topoisomerase I (Yersinia pestis CO92). Briefly: Yersinia pestis topoisomerase I inhibitors, primary screen, biochemical, cleavage product accumulation, plate reader, single point (AID 504884). As to conditions: Y. pestis Topo-I cleavage product accumulation, at 10 µM, active compounds read high.
For `CCC(=O)NC(Nc1cc(C)ccn1)(C(F)(F)F)C(F)(F)F`, the activity is -7.52%.

`CCN(CC)S(=O)(=O)c1ccc(N2CCOCC2)c(NC(=O)C(C)Oc2ccc(F)cc2)c1` (centres undefined): the activity was 18%.

Regarding `COC(=O)Nc1ccc(S(=O)(=O)N2CCN(CCN3C(=O)C4C5C=CC(C5)C4C3=O)CC2)cc1` (centres undefined), the activity was 0.176%.

Consider `Cc1nc2c(ncn2-c2ccccc2)c(=O)n1NC(=O)CN1CCCC1`, for which the activity was -2.1%.

For the compound `O=C(CC1C(=O)NCCN1C(=O)c1ccc([N+](=O)[O-])cc1)Nc1cccc(Cl)c1` (centres undefined), the activity was -5.36%.

Consider `O=S(=O)(Nc1ccc(Cl)cn1)c1cnc(Cl)c(Br)c1`, for which the activity is 2.02%.

As to `COC(=O)CN1C(=O)[C@H]2[C@@H](C3CC3)N3C(=O)CN(Cc4ccc(-c5ccccc5)cc4)C(=O)[C@@]3(Cc3ccccc3)[C@H]2C1=O`, the activity is 35.2%.

As to `N#Cc1ccc(/C=C2\CCn3c2nc2cc(C(=O)O)ccc2c3=O)cc1`, the activity was 5.43%.

For `Cc1ccccc1-n1nnnc1SCCCC(=O)c1ccc(F)cc1`, the activity is 21.7%.

On to `CCCCCN(C(=O)CCC(=O)OCCOc1ccc(OC)cc1)c1c(N)n(CCCC)c(=O)[nH]c1=O`, for which the activity is 20.2%.

On to `COc1ccccc1-c1n[nH]c2c1[C@H](C)CC[C@H]2C(C)C`, for which the activity is 29.7%.

In the case of `CN(Cc1ccc(F)cc1)C(=O)COc1ccc2ccccc2c1`, the activity was 27.3%.

As for `O=C(NCc1ccc(F)cc1)c1cc(C2CCCCN2C(=O)c2cccs2)on1` (centres undefined), the activity was 28.6%.

As for `Cc1nnc(SCC(=O)NC(=O)NC2CCCC2)n1N`, the activity is -5.78%.

Turning to `CN1CCN(S(=O)(=O)c2cccc(C(=O)Nc3sccc3C#N)c2)CC1`, the activity is -7.33%.

With `COCCCNC(=O)C1CC(=O)N(CCc2ccc(F)cc2)C1` (centres undefined), the activity is -2.65%.

As for `ClC1(Cl)CC1CSc1ncn[nH]1` (centres undefined), the activity was 4.63%.

With `Fc1ccc(Br)cc1/C=N/n1cnnc1`, the activity was 1.69%.

As for `CC(C)[C@H](NC(=O)OCc1ccccc1)C(=O)OCc1ccccc1`, the activity was 58.9% (active).

In the case of `CCc1ccccc1NC(=S)Nc1cc(OC)c(NC(=O)C(C)C)cc1OC`, the activity is -1.32%.

For the compound `CC(=O)c1ccc(NC(=O)C2CCCN2S(=O)(=O)c2cccs2)cc1` (centres undefined), the activity was -1.65%.

With `CCOC(=O)c1nn(-c2cccc(C)c2)cc1C(=O)c1ccccc1`, the activity was 67.3% (active).

As to `CSc1cccc(NC(=S)N(Cc2ccccc2)Cc2ccccn2)c1`, the activity is 9.55%.

With `c1ccc2cc(CCCc3cc4ccccc4cn3)ncc2c1`, the activity is 54.9% (active).

With `CC(NC(=O)c1ccccc1C(=O)O)c1ccc(-n2ccnc2)cc1` (centres undefined), the activity was -18%.

With `COC(=O)[C@H](C)[C@H]1C[C@]1(C)[C@H](NC(=O)OCc1ccccc1)c1ccccc1`, the activity is 16.4%.

With `CCc1cc(-c2n[nH]c(=S)n2CC(C)C)cs1`, the activity was 7.56%.

Regarding `CN(C)C(=O)CCc1ccc2c3c([nH]c2c1)[C@]1(C)[C@@H](C(=O)N2CCOCC2)C[C@H](CC(=O)NCCc2ccccn2)C(=O)N1CC3`, the activity is 4.43%.

For `Cc1nn(C)c(C)c1S(=O)(=O)N1CCC(CO)(Cc2ccc(Cl)cc2)CC1`, the activity is 4.97%.

Consider `CCCCNC(=O)c1ccccc1NC(=O)c1ccccc1N(C)S(C)(=O)=O`, for which the activity is 8.01%.

As to `C=CCn1c(SCc2ccccc2)nc2c1c(=O)[nH]c(=O)n2C`, the activity was 20.2%.

`O=C(NCc1ccccc1)C(c1ccccc1)N(C(=O)c1csnn1)c1ccc(F)cc1` (centres undefined): the activity was 26.7%.

With `Cc1ccc(CNC(=O)CCS(=O)(=O)c2ccc3c(c2)CC(C)N3C(=O)C2CC2)o1` (centres undefined), the activity was 7.23%.

As for `CCCCCn1c(SCCC(C)C)nc2c1c(=O)[nH]c(=O)n2C`, the activity was 112% (active).

As to `CC1CC(C)(C)n2c(O)c(N=NC(N)=S)c3cccc1c32` (centres undefined), the activity was -5.67%.

As to `C=C1CCN([C@@H](Cc2ccccc2)C(=O)N2CCOCC2)S(=O)(=O)c2ccccc21`, the activity was 11.9%.

Take `Cc1cc(C(=O)O)c(S(C)(=O)=O)s1`: the activity was -6.33%.

For the compound `COc1ccc(N2CC(C)Cn3c2nc2c3c(=O)n(Cc3ccccc3F)c(=O)n2C)c(OC)c1` (centres undefined), the activity is 14.8%.

`COc1ccc(CNCCCNCc2ccc(OC)c(OC)c2)cc1OC`: the activity was 2.69%.

With `Cc1c(NC(=O)C(C)OC(=O)c2c3c(nc4ccccc24)CCC(C)C3)c(=O)n(-c2ccccc2)n1C` (centres undefined), the activity is 3.41%.

Turning to `Cc1cccn2c(CN(C)C3CCCc4ccccc43)c(C(=O)N3CCOCC3)nc12` (centres undefined), the activity was 42.2%.

On to `CC(C)(CNC(=O)CNC(=O)C1CCCCC1)N1CCOCC1`, for which the activity was -0.69%.

For `Cc1cc(C)nc(/N=C2\NC(=O)CC(C(=O)O)N2c2ccc(Cl)cc2Cl)n1` (centres undefined), the activity was -1.83%.

On to `O=C(NC(c1ccc(Cl)cc1)P(=O)(Oc1ccccc1)Oc1ccccc1)OCc1ccccc1` (centres undefined), for which the activity was -6.44%.

Take `Cc1cc(C)c(C2C3=C(Nc4c2c(C)nn4-c2ccccn2)c2ccccc2C3=O)c(C)c1` (centres undefined): the activity was 0.572%.

On to `Cc1cc2nc(C(F)(F)F)cc(-c3cccs3)n2n1`, for which the activity is -15.7%.

On to `COc1ccc(-n2nc(C(=O)NCC(=O)Nc3cccc(C)n3)c3ccccc3c2=O)cc1`, for which the activity is 15.2%.

As to `COc1cc(NC(=O)C2=C(C)OCCS2)c(Cl)cc1C(=O)NCCN1CCN(C)CC1`, the activity is -0.826%.

With `CCc1ccccc1NC(=O)CCOc1ccccc1`, the activity was 2.54%.

As for `O=C1CSC(c2cccc(F)c2)N1c1ccccc1F` (centres undefined), the activity was -2.91%.

As for `C[C@H](CO)N1C[C@H](C)[C@@H](CN(C)Cc2ccc(-c3ccccc3)cc2)Oc2ccc(NC(=O)Cn3cnnn3)cc2C1=O`, the activity was 22.5%.

Consider `NC(Cc1ccc(F)cc1)c1csc(Nc2nncc3ccccc23)n1` (centres undefined), for which the activity was -11.6%.

For the compound `Cc1ccc2c(c1)C(c1ccccc1)N(C(=O)c1ccc(S(=O)(=O)N3CCOCC3)cc1)CC(=O)N2` (centres undefined), the activity was 3.57%.

For `COc1ccc(CN(C)C(=O)CC(c2ccccc2)c2ccccc2)cc1`, the activity was 51.6% (active).

As for `CC(C)(C)N(Cc1ccccc1)C(=O)COC(=O)CCc1c[nH]c2ccccc12`, the activity was 1.59%.

`CC1CCCC(C)N1/N=C/c1ccccc1OC(F)F` (centres undefined): the activity was -8.42%.

As for `CCn1ncc(C2=NOC(C(=O)Nc3ccccc3C(=O)OC)C2)c1C` (centres undefined), the activity was 16.1%.

For `Cc1ccc(S(=O)(=O)N2CCC(Oc3ccc(-n4cnnn4)cc3)CC2)cc1`, the activity is 9.39%.

Consider `O=C(Cc1ccccc1F)NC1CCSc2ccccc21` (centres undefined), for which the activity is 5.76%.
